Results as given in PubChem BioAssay (NCI).
The panel holds about 83,000 compounds, 20% with a hit somewhere; the sample as a whole holds those more often.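 How to read the values: 0–100, growth inhibition (40 = 60% inhibited); 0, no net growth; -100 to 0, cell death (-40 = 40% of starting cells died; -100 = all dead).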 A number with no mark means an inactive call. The source made the active and inactive calls. How the source made its calls: active means growth percent below 10; inactive means the rest.

Experiments:
Assay in all cases: NCI-60 one-dose screen, 48 h (100 = growth as untreated, 0 = no growth, -100 = all killed)
Conditions in all cases: 10 µM unless noted
SK-MEL-2 melanoma = test system: SK-MEL-2 melanoma
EKVX NSCLC = test system: EKVX NSCLC
SN12C renal = test system: SN12C renal
UO-31 renal = test system: UO-31 renal
TK-10 renal = test system: TK-10 renal
ACHN renal = test system: ACHN renal
CAKI-1 renal = test system: CAKI-1 renal
A498 renal = test system: A498 renal
CCRF-CEM leukemia = test system: CCRF-CEM leukemia
MOLT-4 leukemia = test system: MOLT-4 leukemia

Compound	growth (SK-MEL-2 melanoma)	growth (EKVX NSCLC) [%]	growth (SN12C renal)	growth (UO-31 renal)	growth (TK-10 renal)	growth (ACHN renal)	growth (CAKI-1 renal)	growth (A498 renal)	growth (CCRF-CEM leukemia)	growth (MOLT-4 leukemia)
O=C(Cn1cc(CSc2nc3ccccc3o2)nn1)Nc1ccc([N+](=O)[O-])cc1	106%	104	102%	78.8%	104%	95.2%	82%	101%	105%	94.1%
CCN1C(=O)N(CC)C2C1NN=c1s/c(=C3\C(=O)N(C)c4ccccc43)c(=O)n12 (stereo not given)	60.3%	57.8	36.9%	43.6%	69.8%	40.9%	42.2%	-26.9% (active)	30.8%	45.1%
COc1ccc(NC(=O)c2ccc(NC3=C(c4ccc(Cl)cc4)C(=O)NC3=O)cc2)cc1	70.4%	84.7	88.6%	64.6%	82.8%	85.9%	83.9%	87.5%	85.1%	52.6%
CN(C)c1ccc(/C=N/NC(=O)CSc2nc3sc4c(c3c(=O)n2-c2ccccc2)CCCCC4)cc1	78.6%	47	55.5%	77.8%	64.9%	24.6%	8.87% (active)	34.8%	70.9%	71.8%
Oc1cccc(-c2nc(-c3n[nH]c(=S)n3-c3ccccc3)cc3c2[nH]c2ccccc23)c1	-9.51% (active)	50.3	44.9%	49.6%	47.9%	53%	64.6%	-14.8% (active)	21.3%	26.2%
CO[C@H]1/C=C/O[C@@]2(C)Oc3c(C)c(O)c4c(O)c(c5c(nc6cc(C)ccn65)c4c3C2=O)NC(=O)/C(C)=C\C=C\[C@H](C)[C@H](O)[C@@H](C)C(O)[C@@H](C)[C@H](OC(C)=O)[C@@H]1C (stereo not given in full)	93.1%	101	98.6%	76.3%	102%	99.5%	94.6%	134%	101%	89.8%
O=C(CN1C(=O)c2ccccc2S1(=O)=O)Nc1nc(-c2cc3ccccc3oc2=O)cs1	107%	102	97.2%	91%	137%	103%	100%	98%	104%	110%
CCN1CCN(C(=O)[C@]23CC[C@@H](C)[C@H](C)[C@@H]2C2=CC[C@@H]4[C@@]5(C)C/C(=C/c6ccncc6)C(=O)C(C)(C)[C@@H]5CC[C@@]4(C)[C@]2(C)CC3)CC1	33.5%	43.7	28.1%	9.04% (active)	38.7%	15.2%	43.6%	-10.5% (active)	5.24% (active)	0.087% (active)
Brc1ccc(-c2nn(-c3ccccc3)cc2-c2nn[nH]n2)s1	96.2%	83.5	80%	52.8%	102%	89.5%	88.1%	65.7%	90.9%	99.1%
COc1ccc(-c2ccc(-c3ccc(C(=N)N)o3)o2)cc1	54%	58.4	-23.9% (active)	45.5%	61.9%	41.6%	34.4%	9.73% (active)	5.45% (active)	27.7%
O=c1ccc2nc(-c3ccccc3)nn(-c3ccccn3)c-2c1	96.8%	109	93.1%	20.5%	-83.4% (active)	-91.9% (active)	77.4%	88.2%	1.08% (active)	-10.6% (active)
Nc1ncc(-c2ccc3ncnc(N4CCc5cc(F)c(Cl)cc54)c3c2)cc1C(F)(F)F	27.7%	14.8	24.8%	-2.54% (active)	9.32% (active)	17.2%	-8.15% (active)	-50.2% (active)	28.2%	8.68% (active)
Oc1ccc(C2OCCO2)c2cccnc12	70.4%	78.4	49.1%	45%	95.5%	67.5%	105%	88.2%	13.5%	20.5%
